This passage reports inhibition results from ChEMBL document CHEMBL1961873, “Compounds: GSK PKIS; Assays: Nanosyn kinase panel” (2012).

For assay [1], the target named is Sphingosine kinase 1 (Homo sapiens) (UniProt Q9NYA1). The settings on record: at 1 µM.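 Also: mean SPHK1 inhibition value reported from the GSK PKIS kinase panel screen.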
Assay [2] deals with T1, Sphingosine kinase 2 (Homo sapiens) (UniProt Q9NRA0).
T1 sequence (whole entry): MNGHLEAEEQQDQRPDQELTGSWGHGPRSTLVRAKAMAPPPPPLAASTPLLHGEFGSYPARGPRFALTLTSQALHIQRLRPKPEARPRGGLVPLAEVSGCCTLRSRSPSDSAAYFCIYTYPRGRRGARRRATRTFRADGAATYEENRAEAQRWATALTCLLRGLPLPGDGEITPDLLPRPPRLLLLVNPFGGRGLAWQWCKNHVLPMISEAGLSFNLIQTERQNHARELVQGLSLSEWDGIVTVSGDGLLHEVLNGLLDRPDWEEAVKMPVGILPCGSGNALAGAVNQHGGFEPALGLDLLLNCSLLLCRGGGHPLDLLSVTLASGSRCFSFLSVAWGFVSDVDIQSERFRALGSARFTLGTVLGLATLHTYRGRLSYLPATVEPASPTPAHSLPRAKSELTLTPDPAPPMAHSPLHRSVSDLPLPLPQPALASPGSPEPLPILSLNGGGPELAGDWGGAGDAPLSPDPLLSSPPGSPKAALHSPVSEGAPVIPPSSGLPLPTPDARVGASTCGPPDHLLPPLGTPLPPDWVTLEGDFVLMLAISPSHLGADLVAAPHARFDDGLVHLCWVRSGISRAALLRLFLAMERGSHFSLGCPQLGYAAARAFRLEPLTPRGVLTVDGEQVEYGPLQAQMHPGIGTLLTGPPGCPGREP
The settings on record: at 0.1 µM.

The target in assay [3] is T1, Sphingosine kinase 2 (Homo sapiens). The settings on record: at 1 µM.
Assay [4] deals with Casein kinase II subunit alpha (Homo sapiens) (UniProt P68400). The settings on record: at 0.1 µM.
Assay [5] has the same target. The conditions noted are these: at 1 µM.
The target of assay [6] is T2, Inhibitor of nuclear factor kappa-B kinase subunit alpha (Homo sapiens) (UniProt O15111).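 Also: mean percent inhibition from GSK PKIS profiling.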
T2 sequence (whole entry): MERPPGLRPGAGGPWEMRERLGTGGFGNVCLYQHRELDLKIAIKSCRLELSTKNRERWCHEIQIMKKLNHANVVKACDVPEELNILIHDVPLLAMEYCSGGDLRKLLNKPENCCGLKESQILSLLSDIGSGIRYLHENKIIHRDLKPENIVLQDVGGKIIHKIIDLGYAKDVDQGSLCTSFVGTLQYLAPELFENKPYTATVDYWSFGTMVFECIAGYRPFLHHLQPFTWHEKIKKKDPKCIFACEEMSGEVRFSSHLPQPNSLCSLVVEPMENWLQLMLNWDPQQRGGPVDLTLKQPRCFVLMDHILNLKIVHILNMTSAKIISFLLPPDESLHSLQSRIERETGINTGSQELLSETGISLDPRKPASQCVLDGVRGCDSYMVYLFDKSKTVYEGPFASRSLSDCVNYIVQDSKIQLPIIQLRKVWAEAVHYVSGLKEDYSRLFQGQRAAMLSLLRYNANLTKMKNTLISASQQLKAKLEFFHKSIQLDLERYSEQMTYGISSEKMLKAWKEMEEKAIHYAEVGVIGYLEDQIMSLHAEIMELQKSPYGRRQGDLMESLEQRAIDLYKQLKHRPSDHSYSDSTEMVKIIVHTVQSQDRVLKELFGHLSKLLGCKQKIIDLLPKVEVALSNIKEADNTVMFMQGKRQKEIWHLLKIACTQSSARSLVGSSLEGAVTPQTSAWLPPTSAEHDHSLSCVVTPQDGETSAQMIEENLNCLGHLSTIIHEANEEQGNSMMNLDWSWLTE
The settings on record: at 0.1 µM.

The target of assay [7] is T3, Inhibitor of nuclear factor kappa-B kinase subunit beta (Homo sapiens) (UniProt O14920).
T3 sequence (whole entry): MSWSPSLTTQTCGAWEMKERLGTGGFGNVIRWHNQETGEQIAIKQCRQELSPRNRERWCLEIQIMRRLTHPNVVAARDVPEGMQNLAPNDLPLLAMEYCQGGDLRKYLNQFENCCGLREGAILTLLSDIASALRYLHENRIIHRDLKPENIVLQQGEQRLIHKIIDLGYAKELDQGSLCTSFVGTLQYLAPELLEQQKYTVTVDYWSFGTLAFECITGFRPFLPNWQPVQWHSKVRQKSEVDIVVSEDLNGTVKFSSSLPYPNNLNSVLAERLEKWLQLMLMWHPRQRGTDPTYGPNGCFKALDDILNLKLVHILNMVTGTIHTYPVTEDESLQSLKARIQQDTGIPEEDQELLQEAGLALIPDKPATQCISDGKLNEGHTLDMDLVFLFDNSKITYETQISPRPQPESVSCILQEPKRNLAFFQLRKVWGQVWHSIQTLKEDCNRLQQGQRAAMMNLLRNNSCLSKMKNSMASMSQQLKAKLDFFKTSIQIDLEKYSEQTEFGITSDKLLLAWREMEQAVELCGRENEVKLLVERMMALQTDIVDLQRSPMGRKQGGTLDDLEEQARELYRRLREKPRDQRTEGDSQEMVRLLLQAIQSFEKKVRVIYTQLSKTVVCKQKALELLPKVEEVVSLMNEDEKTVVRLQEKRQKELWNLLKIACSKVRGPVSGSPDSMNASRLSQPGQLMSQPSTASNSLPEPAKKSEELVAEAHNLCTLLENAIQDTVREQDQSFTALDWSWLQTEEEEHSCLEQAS
The conditions noted are these: at 0.1 µM.

Assay [8] has as its target T3, Inhibitor of nuclear factor kappa-B kinase subunit beta (Homo sapiens). The settings on record: at 1 µM.
Assay [9] deals with T4, Inhibitor of nuclear factor kappa-B kinase subunit epsilon (Homo sapiens) (UniProt Q14164).
T4 sequence (whole entry): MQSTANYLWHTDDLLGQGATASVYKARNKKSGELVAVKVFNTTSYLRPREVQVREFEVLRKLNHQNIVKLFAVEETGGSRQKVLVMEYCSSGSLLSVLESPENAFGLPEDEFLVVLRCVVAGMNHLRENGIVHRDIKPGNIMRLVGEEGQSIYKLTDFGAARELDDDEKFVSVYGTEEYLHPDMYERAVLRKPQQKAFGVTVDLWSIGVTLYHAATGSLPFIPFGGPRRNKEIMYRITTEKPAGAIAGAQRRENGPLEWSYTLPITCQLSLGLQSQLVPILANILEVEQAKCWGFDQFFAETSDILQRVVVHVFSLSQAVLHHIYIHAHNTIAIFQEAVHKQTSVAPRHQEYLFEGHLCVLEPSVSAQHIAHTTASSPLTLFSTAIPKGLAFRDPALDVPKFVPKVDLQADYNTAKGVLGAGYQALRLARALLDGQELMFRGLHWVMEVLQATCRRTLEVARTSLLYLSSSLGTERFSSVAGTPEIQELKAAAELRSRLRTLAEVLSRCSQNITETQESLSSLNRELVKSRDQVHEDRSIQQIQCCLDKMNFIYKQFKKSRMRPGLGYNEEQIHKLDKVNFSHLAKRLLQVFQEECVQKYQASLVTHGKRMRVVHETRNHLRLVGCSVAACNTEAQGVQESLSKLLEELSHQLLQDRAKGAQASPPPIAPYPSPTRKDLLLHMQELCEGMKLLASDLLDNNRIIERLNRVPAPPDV
The settings on record: at 0.1 µM.

In assay [10] the target is T4, Inhibitor of nuclear factor kappa-B kinase subunit epsilon (Homo sapiens). The settings on record: at 1 µM.
For assay [11], the target named is T5, Serine/threonine-protein kinase Nek1 (Homo sapiens) (UniProt Q96PY6).
T5 sequence (whole entry): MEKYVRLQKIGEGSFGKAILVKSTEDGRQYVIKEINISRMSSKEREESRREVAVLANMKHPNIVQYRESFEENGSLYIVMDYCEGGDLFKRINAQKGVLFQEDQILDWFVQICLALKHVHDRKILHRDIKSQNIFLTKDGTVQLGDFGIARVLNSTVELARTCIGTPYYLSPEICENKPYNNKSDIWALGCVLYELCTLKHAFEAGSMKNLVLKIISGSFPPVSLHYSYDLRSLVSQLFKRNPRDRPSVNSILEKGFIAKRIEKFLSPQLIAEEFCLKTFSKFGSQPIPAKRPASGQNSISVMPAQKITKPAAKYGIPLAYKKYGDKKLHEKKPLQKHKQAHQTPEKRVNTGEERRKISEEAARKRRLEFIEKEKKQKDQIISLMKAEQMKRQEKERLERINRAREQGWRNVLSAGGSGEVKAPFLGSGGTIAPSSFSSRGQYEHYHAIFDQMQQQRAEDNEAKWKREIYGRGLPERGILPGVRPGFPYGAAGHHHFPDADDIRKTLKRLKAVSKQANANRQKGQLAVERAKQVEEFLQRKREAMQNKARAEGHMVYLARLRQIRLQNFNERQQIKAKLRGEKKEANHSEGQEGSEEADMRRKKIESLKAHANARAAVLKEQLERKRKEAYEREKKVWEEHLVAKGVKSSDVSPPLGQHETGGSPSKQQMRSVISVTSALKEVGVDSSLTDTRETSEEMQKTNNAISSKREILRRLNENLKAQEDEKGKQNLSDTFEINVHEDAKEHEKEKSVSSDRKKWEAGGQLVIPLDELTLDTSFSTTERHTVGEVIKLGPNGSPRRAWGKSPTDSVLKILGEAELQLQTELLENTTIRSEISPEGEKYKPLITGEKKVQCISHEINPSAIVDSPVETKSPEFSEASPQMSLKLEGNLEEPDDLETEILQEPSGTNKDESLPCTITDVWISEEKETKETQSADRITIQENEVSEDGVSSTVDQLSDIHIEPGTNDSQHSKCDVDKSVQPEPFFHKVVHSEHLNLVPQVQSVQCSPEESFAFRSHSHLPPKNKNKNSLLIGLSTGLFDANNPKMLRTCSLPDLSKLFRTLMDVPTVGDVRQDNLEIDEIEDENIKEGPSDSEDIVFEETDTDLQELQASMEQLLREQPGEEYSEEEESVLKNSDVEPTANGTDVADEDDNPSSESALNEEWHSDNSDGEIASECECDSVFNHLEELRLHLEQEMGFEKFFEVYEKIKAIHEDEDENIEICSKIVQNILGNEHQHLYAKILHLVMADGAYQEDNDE
The settings on record: at 0.1 µM.

The target of assay [12] is T5, Serine/threonine-protein kinase Nek1 (Homo sapiens). The conditions noted are these: at 1 µM.
Assay [13] concerns the target T6, Serine/threonine-protein kinase Nek2 (Homo sapiens) (UniProt P51955).
T6 sequence (whole entry): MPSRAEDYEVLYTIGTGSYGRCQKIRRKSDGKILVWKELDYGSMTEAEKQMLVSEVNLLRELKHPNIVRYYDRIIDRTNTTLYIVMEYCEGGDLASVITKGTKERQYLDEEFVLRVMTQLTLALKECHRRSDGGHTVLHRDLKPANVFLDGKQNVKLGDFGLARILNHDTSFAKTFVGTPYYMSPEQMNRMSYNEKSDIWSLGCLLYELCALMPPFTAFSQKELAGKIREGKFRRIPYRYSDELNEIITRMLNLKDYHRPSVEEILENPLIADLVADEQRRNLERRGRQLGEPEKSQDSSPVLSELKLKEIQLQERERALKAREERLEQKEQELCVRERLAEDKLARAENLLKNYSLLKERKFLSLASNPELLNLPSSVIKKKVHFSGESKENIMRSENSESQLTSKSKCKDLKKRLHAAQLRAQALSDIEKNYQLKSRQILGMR
The settings on record: at 0.1 µM.

Assay [14] has as its target T6, Serine/threonine-protein kinase Nek2 (Homo sapiens). The conditions noted are these: at 1 µM.
For assay [15], the target named is Serine/threonine-protein kinase Nek6 (Homo sapiens) (UniProt Q9HC98). The settings on record: at 0.1 µM.
For assay [16] the target is unchanged. The settings on record: at 1 µM.
In assay [17] the target is Serine/threonine-protein kinase Nek7 (Homo sapiens) (UniProt Q8TDX7). The settings on record: at 0.1 µM.
Assay [18] shares this target. The settings on record: at 1 µM.
The target of assay [19] is T7, Serine/threonine-protein kinase Nek9 (Homo sapiens) (UniProt Q8TD19).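 Also: reported value is the mean percent inhibition of NEK9.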
T7 sequence (whole entry): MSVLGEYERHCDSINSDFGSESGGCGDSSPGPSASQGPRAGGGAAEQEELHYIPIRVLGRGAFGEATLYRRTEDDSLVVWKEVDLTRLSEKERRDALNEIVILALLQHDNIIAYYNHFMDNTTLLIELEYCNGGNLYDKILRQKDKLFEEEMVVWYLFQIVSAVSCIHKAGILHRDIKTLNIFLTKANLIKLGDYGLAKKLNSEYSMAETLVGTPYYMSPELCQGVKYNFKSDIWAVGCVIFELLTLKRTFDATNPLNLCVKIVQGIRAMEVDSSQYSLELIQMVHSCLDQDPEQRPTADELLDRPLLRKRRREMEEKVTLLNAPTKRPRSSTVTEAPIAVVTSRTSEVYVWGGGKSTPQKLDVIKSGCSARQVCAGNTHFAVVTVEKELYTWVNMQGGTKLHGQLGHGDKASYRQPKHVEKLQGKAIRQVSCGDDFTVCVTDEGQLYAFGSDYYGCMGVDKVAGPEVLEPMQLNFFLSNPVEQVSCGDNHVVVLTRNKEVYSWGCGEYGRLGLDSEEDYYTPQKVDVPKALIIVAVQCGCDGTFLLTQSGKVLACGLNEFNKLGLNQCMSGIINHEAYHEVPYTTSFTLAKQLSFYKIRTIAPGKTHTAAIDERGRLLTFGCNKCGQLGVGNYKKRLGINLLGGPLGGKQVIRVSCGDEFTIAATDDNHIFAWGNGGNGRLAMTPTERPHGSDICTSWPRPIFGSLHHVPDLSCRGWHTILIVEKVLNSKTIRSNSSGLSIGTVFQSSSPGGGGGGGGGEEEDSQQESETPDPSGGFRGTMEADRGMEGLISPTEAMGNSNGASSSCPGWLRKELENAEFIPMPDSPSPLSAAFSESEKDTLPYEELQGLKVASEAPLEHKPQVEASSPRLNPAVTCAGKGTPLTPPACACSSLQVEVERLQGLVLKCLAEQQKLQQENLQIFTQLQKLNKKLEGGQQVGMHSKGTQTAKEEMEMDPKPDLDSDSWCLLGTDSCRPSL
The settings on record: at 0.1 µM.

Serine/threonine-protein kinase Nek6 (Homo sapiens), sequence (Q9HC98 whole entry): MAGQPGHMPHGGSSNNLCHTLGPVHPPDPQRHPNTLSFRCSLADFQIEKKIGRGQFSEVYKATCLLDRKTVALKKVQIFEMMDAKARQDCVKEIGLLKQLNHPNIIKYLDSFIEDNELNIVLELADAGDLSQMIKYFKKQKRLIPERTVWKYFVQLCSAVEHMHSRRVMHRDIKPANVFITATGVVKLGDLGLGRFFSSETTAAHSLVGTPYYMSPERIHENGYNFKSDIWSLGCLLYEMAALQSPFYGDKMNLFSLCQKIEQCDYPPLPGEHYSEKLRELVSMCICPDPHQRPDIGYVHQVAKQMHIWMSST
Serine/threonine-protein kinase Nek7 (Homo sapiens), sequence (Q8TDX7 whole entry, looked up): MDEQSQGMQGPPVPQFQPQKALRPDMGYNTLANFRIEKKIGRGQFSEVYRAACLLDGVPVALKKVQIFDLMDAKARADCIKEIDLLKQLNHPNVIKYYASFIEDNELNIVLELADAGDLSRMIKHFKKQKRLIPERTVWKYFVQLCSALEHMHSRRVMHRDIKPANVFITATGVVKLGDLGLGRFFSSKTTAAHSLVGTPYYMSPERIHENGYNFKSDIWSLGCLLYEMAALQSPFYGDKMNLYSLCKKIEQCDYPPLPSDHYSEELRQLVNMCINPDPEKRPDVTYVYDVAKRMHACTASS
Casein kinase II subunit alpha (Homo sapiens), sequence (P68400 whole entry, looked up): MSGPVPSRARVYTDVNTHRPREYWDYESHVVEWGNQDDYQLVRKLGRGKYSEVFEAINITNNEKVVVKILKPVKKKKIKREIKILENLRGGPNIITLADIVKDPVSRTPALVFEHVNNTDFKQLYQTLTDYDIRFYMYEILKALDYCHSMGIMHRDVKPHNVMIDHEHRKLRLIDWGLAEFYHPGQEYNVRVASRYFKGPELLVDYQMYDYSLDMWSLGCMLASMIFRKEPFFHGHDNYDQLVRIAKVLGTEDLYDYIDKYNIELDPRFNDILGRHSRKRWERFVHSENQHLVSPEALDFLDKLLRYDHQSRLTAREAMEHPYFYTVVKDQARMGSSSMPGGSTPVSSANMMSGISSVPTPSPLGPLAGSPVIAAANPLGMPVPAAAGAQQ
Sphingosine kinase 1 (Homo sapiens), sequence (Q9NYA1 whole entry): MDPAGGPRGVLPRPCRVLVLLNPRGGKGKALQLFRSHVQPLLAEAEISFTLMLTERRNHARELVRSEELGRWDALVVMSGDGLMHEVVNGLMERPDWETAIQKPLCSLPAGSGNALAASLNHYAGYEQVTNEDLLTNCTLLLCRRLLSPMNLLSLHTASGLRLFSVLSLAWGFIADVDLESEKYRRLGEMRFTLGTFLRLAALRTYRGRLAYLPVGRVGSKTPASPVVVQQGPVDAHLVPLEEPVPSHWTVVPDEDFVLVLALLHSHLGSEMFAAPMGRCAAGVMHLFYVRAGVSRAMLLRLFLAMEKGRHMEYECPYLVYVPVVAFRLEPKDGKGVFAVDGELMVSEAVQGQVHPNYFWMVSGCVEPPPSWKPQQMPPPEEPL

Take `CN(C)CCOc1ccc(-c2cc(-c3ccc4c(c3)CCC4=NO)c(-c3ccncc3)o2)cc1`: the inhibition – broadly, the change of the read-out against control, counted positive when it falls – in assay [1] was -2.32%; in assay [2], -0.68%; in [3], 0.96%; in assay [4], -3%; in assay [5], 0.33%; in assay [6], -4.03%. Besides, the inhibition in [7] was -1.54%; in [8] it was -1.92%; in assay [9] it was -1.86%; in assay [10] it was 0%; in assay [11], 0.25%; in assay [12] it was 0.32%. Further, the inhibition is -0.54% in assay [13]; 0.32% in assay [14]; -0.38% in [15]; -0.66% in [16]; -2.05% in assay [17]; 0.51% in assay [18]. Further, the inhibition in assay [19] is -0.48%.
